From PubChem BioAssay AID651692 (Broad Institute, 2012)
Entries with a potency or affinity are not part of this list. A number with no mark means an inactive call.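 Rule for the calls: active = fitted half-maximal concentration for loss of cell signal no higher than twice the top valid tested concentration; inconclusive = flat curve at 30 to 70% inhibition, or poor fit; inactive = flat within 30%, signal rise, or potency above limit.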

Assay: MDA-MB-231 cell growth inhibition, dose response, cytotoxicity control for RAD54 inhibitor project, CellTiter-Glo luminescence, cherry-pick (AID 651692);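 note: 0% = median of sample compound wells and -100% = staurosporine control wells; more negative values mean stronger loss of viable cell signal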
Details: MDA-MB-231 viability, 24 h; series mostly up to 26 µM; activity change, negative = growth inhibition: at the top concentration

Structure (SMILES)	activity change, negative = growth inhibition
COc1ccc2nc(-c3ccc(N)cc3)[nH]c2c1	0.098%
Cc1cc(C)c2c(N)c3ccccc3nc2n1	-22.3%
Cc1c(Cl)ccc(S(=O)(=O)NCCCn2ccnc2)c1Cl	-1.72%
CCc1ccc2nc3nc(C)cc(C)c3c(N)c2c1	4.96%
O=C(CS(=O)(=O)c1ccccc1)Nc1ccc(Br)cn1	8.12%
CCN(CC)CCN1C(=O)c2cccc3cc(N)cc(c23)C1=O	5.41%
Cc1cccc(-c2nc(NCCCN(C)C)c3ccccc3n2)c1	3.89%
Cc1ccc(-c2nc(NCCN(C)C)c3ccccc3n2)cc1	1.78%
OCCN1CCN(c2ncnc3sc(-c4ccccc4)cc23)CC1	-7.09%
COc1ncccc1-c1cc2nc(NCCCN(C)C)n(C)c(=O)c2s1	6.33%
CN(C)CCN(C(=O)CN1C(=O)c2ccccc2C1=O)c1nc2cc3c(cc2s1)OCO3	4.48%
NC(=O)C1CCN(c2nc(-c3cccnc3)cs2)CC1	5.88%
N=c1c(C(=O)NCCN2CCOCC2)cc2c(=O)n3ccccc3nc2n1CCCN1CCOCC1	-0.68%
CCN(CC)CCN(C(=O)c1ccc2ncsc2c1)c1nc2cc3c(cc2s1)OCO3	-2.56%
CN(C)CCCNc1c2c(nc3ccccc13)CCC2	-11.5%
Cn1nc(-c2ccccc2)cc1NS(=O)(=O)c1ccc(C#N)cc1	1.14%
Cc1ccc2nc3c(c(Nc4ccc(O)cc4)c2c1)CCC3	-3.8%
C=CC(=O)Nc1ccc(N(C)c2ccnc(Nc3ccc(N4CCN(C)CC4)cc3)n2)cc1	-6.14%
CSc1nc(SCC(N)=O)c2c3c(sc2n1)CN(C)CC3	-1.15%
COc1ccc2c(c1)c1ncn(CCN3CCCCC3)c(=O)c1n2C	3.69%
COc1ccc2c(c1)c1ncn(CCN3CCCC3)c(=O)c1n2C	2.26%
COCCCNCCC(CCC(C)C)c1ccc2c(c1)OCO2 (configuration not stated)	0.637%
